“And” between values parts separate entries of the source, which are not always exact repeats. Equal entries are not always repeated. Screen size: about 430,000 compounds; about 2,600 (0.6%) were called active. No stated cut-off is given here; in the data, active means inhibition mostly above about 37% (no sharp cut-off); inactive means mostly below about 20%. For the sample, actives were picked, then their nearest neighbours and some compounds at random.

For this assay, the system named is PriA–SSB C-terminal tail interaction (Klebsiella pneumoniae). Description: blocks PriA binding to SSB C-terminal tail, primary screen, biochemical, AlphaScreen (AID 1272365).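 Further: plate controls were negative control peptide for no effect and reference peptide for full effect.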 The following applies: AlphaScreen SSBct-PriA binding, biotinylated peptide; at 33 µM, stronger effect = higher value. For orientation: Alpha assays give light when donor and acceptor beads are brought close together.
On to `CS(=O)(=O)N1CCC(CNC(=O)c2nc3ccccc3s2)CC1`, for which the inhibition (as a rule, the relative decrease from the control value, in per cent) was -21% (inactive).

On to `CCOc1ccc2nc(N(CCN(C)C)C(=O)c3ccc4ccccc4c3)sc2c1`, for which the inhibition is 14.2% (inactive) and 45% (active).

Consider `O=c1oc2ccccc2cc1-c1nc(-c2ccncc2)n[nH]1`, for which the inhibition is 0% (inactive).

Take `Brc1cccc(-c2nnc3n2CCC3)c1`: the inhibition is -16.1% (inactive).

`CCc1ccc(S(=O)(=O)N2CCOC(c3ccccc3)C2)s1` (centres undefined): the inhibition is -11% (inactive).

Take `Cc1ccc2nc(N(CCN(C)C)C(=O)c3ccc(S(=O)(=O)N4CCCCCC4)cc3)sc2c1`: the inhibition was 35% (active).

Regarding `Cc1cnc2n(c1=O)C[C@H](C(=O)Nc1ccc(OC(F)(F)F)cc1)CS2`, the inhibition is -1% (inactive).

As for `CCCCN(C1CCS(=O)(=O)C1)S(C)(=O)=O` (centres undefined), the inhibition was 10% (inactive).

Consider `Cc1ccc(N2CCn3c2nc2c3c(=O)n(CCN3CCOCC3)c(=O)n2C)cc1Cl`, for which the inhibition is 0% (inactive).

In the case of `O=C(NNC(=S)Nc1ccccc1)c1cccc(S(=O)(=O)N2CCOCC2)c1`, the inhibition was -5.79% (inactive).

For the compound `O=C1C(=O)N(CN2CCN(C(c3ccccc3)c3ccccc3)CC2)c2ccccc21`, the inhibition was -1% (inactive).

`O=C(OCC(=O)N1CCc2ccccc21)c1ccc([N+](=O)[O-])cc1`: the inhibition was -10.4% (inactive).

With `Cc1ccc(-c2cc3c(=O)n(CC(=O)Nc4ccc5c(c4)OCO5)ncn3n2)cc1C`, the inhibition is -17% (inactive).

Regarding `CC1Oc2ccccc2OC1C(=O)N1CCN(c2nc3c(S(C)(=O)=O)cccc3s2)CC1` (centres undefined), the inhibition was -4% (inactive).

In the case of `CN(C)c1ccc(C=NN=C2NC(=O)/C(=C/c3ccc([N+](=O)[O-])cc3)S2)cc1`, the inhibition is -15.2% (inactive).

For the compound `COc1ccc(OC)c2sc(N(CCCN3CCOCC3)C(=O)c3cc(C)no3)nc12`, the inhibition is 3% (inactive).

`CCc1cc(=O)[nH]c2nnc(SCC#N)n12`: the inhibition is -14% (inactive).

As to `O=C(Cc1ccc(F)cc1)NCC1(c2ccsc2)CCCC1`, the inhibition is -6% (inactive).

For `Cc1oc2cc(OCC(=O)c3ccc(F)cc3)ccc2c(=O)c1-c1ccccc1`, the inhibition is 7% (inactive).

`O=C(CSc1nnc(-c2ccc3c(c2)OCCO3)o1)Nc1nc(-c2ccccc2)cs1`: the inhibition was -3% (inactive).

In the case of `CS(=O)(=O)N1CCCC1C(=O)Nc1nc2c(F)cc(F)cc2s1` (centres undefined), the inhibition is 5% (inactive).

With `CC(C)NC(=O)c1ccc(Sc2ccccc2)c([N+](=O)[O-])c1`, the inhibition is -10.4% (inactive).

As for `CCOc1ccc(-c2cn(S(=O)(=O)c3cccc4nsnc34)nc2N)cc1`, the inhibition was 40.5% (active).

Turning to `CS(=O)(=O)N1CCC(CNC(=O)c2ccc(OC(F)(F)F)cc2)CC1`, the inhibition was -25% (inactive).

With `NCc1n[nH]c(=O)c2ccccc12`, the inhibition is -2% (inactive) and -4% (inactive).

With `COc1ccc(NC(=O)NCc2ccc3c(c2)OCO3)c(OC)c1`, the inhibition was -0.59% (inactive).

With `Cc1cc(OCC(=O)NC2CCN(C)CC2)ccc1[N+](=O)[O-]`, the inhibition is -23% (inactive).

Consider `CCn1ccnc1CN1CCN(C)CC1`, for which the inhibition is 0% (inactive).

Regarding `CCCCn1c(NS(=O)(=O)c2ccc(Cl)cc2)c(S(=O)(=O)c2ccc(C)cc2)c2nc3ccccc3nc21`, the inhibition is 54.8% (inactive).

For `Cc1cc(C)c2nc(N(CCCn3ccnc3)C(=O)c3ccco3)sc2c1`, the inhibition is 95.7% (active).

On to `COc1ccc(OCc2nc(-c3ccccn3)n[nH]2)cc1`, for which the inhibition is 101% (active).

With `O=C(CN1C(=O)C2C3C=CC(C3)C2C1=O)Nc1nc(-c2ccccn2)cs1` (centres undefined), the inhibition was 84.8% (active).

In the case of `COc1ccc2nc(N=C(N)NC(=O)N3c4ccccc4Sc4ccccc43)nc(C)c2c1`, the inhibition is -5.89% (inactive).

Turning to `CCOc1ccc(-c2ccc(=O)n(CC(=O)N3CCOCC3)n2)cc1`, the inhibition was -1% (inactive).

As to `CC1CCCC(C)N1N=Cc1ccc([N+](=O)[O-])cc1` (centres undefined), the inhibition is 46.8% (active).

For `CC1CCN(c2ccc(C(=O)Nc3nnc(C4CC4)s3)cc2[N+](=O)[O-])CC1`, the inhibition was -10.1% (inactive).

For `O=C(Cc1cc(=O)[nH]c(SCc2cccc(Cl)c2)n1)Nc1ccc2c(c1)OCCO2`, the inhibition was 12% (inactive).

Consider `CNC(=O)NC(=O)C(C)N1CCN(C/C=C/c2ccccc2)CC1` (centres undefined), for which the inhibition is 7.15% (inactive).

Consider `O=C(NCCCn1ccnc1)c1cc2c(s1)CCCC2`, for which the inhibition was 44.7% (active).

On to `CCOc1ccc2nc(N(CCN(C)C)C(=O)c3ccc(S(=O)(=O)N4CCC(C)CC4)cc3)sc2c1`, for which the inhibition was 29% (inactive).

In the case of `CC(NC(=O)c1ccccc1)C(c1ccccc1)N(C)C` (centres undefined), the inhibition was 25% (inactive).

`O=C(c1cc(Cl)sc1Cl)N(CC1CCCO1)c1nc2c(F)cc(F)cc2s1` (centres undefined): the inhibition was -20% (inactive).

As to `O=C(c1cc(-c2cccs2)on1)N1CCC[C@H](Cc2nc(-c3ccsc3)no2)C1`, the inhibition is 3% (inactive).

In the case of `N#Cc1nc(-c2ccco2)oc1N1CCN(C(=O)c2ccccc2F)CC1`, the inhibition is 9% (inactive).

Turning to `CC(=O)Nc1ccc(S(=O)(=O)N2CCN(S(=O)(=O)c3ccc(C)cc3)CC2)cc1`, the inhibition is -19% (inactive).

As to `CC1CCN(c2nc(-c3ccccn3)nc3ccccc23)CC1`, the inhibition was 102% (active).

In the case of `CC1CCN(c2oc(-c3ccccc3F)nc2C#N)CC1`, the inhibition was 42.8% (active).

`Cc1ccc(NC(=O)CSc2cccc3cccnc23)c(C)c1`: the inhibition is 79.3% (active).

For the compound `O=S(=O)(NCC1(CO)CC1)c1cccc(Cl)c1`, the inhibition is -9% (inactive).

Consider `CS(=O)(=O)N1CCN(C(=O)c2cnn3c2OCCC3)CC1`, for which the inhibition was 6% (inactive).

On to `O=[N+]([O-])c1ccccc1NN=Cc1cccc(O)c1O`, for which the inhibition was 0.72% (inactive).

`Oc1ccc(C=NNC(=S)Nc2cccnc2)c(O)c1O`: the inhibition is 100% (active).

For the compound `O=C(CC1(n2cccc2)CCOCC1)Nc1nc(-c2ccccn2)cs1`, the inhibition was 109% (active).

Turning to `O=CN1CCN(C(=O)c2ccc(Br)o2)CC1`, the inhibition is -5.54% (inactive).

As to `O=C(Nc1nnc(C2CCCO2)o1)c1sc2ccccc2c1Cl` (centres undefined), the inhibition is 34% (inactive).

For the compound `O=C1/C(=C/c2cccs2)Oc2c1ccc1c2CN(Cc2ccccn2)CO1`, the inhibition is 101% (active).

For `CCOc1ccccc1C(=O)N1CCC(Oc2cccc(C)n2)CC1`, the inhibition is -8% (inactive).

For `COc1cc2nc(SCc3cc(=O)n4cc(Cl)ccc4n3)n3nc(C)nc3c2cc1OC`, the inhibition is -5% (inactive).

`O=S(=O)(/C=C/c1ccccc1)N1CCCSCC1CN1CCOCC1` (centres undefined): the inhibition was -4% (inactive).

With `Cc1cccc(-n2cc(-c3ccccc3)c3c(Nc4ccc(Oc5ccc(Cl)cc5)cc4)ncnc32)c1`, the inhibition was -17% (inactive).

On to `Cn1ccc(C(=O)Nc2ccc(F)cc2)n1`, for which the inhibition is 8% (inactive).

Regarding `COc1ccc(CC2(C)OC(c3ccc(C(C)(C)C)cc3)=NN2C(C)=O)cc1` (centres undefined), the inhibition is 62.5% (active).

In the case of `COC(=O)c1ccc(NC(=O)C2CCCN(c3ccc(-c4ccc(F)cc4)nn3)C2)cc1` (centres undefined), the inhibition is -17% (inactive).

Turning to `O=S(=O)(Cc1ccccc1)N1CCN(c2cc(-n3cccc3)ncn2)CC1`, the inhibition was 6% (inactive).

In the case of `O=C(Nc1nc(-c2cc([N+](=O)[O-])cs2)cs1)C1CC1`, the inhibition is 16% (inactive).

`Cc1cc(NC(=O)c2ccccc2Cl)n(-c2nc3c(cnn3-c3cccc(C)c3C)c(=O)[nH]2)n1`: the inhibition was 53% (active).

As to `NC(=O)c1ccccc1OCC#CCNS(=O)(=O)Cc1ccc(Cl)cc1`, the inhibition was -1% (inactive).

Regarding `O=C(c1ccccn1)N1CC(N2C(=O)CCC2=O)C1`, the inhibition is -11% (inactive).

`COc1ccc(CCN2COc3ccc4c(c3C2)O/C(=C\c2ccco2)C4=O)cc1OC`: the inhibition is 3% (inactive).

In the case of `Cc1cc2cc3c(N)[nH]nc3nc2cc1C`, the inhibition was -6.78% (inactive).

As for `Cc1csc(OCC(=O)Nc2ccc(C)c(C)c2)n1`, the inhibition is -9.32% (inactive).

In the case of `COc1ccc(C(=O)C=C(C)NCc2ccc3c(c2)OCO3)cc1`, the inhibition is 12.8% (inactive).

In the case of `C=CCOc1ccc(C(O)=C2C(=O)C(=O)N(CCOC)C2c2cccnc2)cc1` (centres undefined), the inhibition is 0.46% (inactive).

On to `CCCCOc1ccc(C(=O)Nc2ccc3c(c2)C(=O)N(C)C3=O)cc1`, for which the inhibition was -4% (inactive).

On to `CC(Cc1cccs1)NC(=O)Cc1ccccc1Cl` (centres undefined), for which the inhibition was -11% (inactive).

`COC1(CNC(=O)C2CCN(S(C)(=O)=O)CC2)CCSC1` (centres undefined): the inhibition was -5% (inactive).

With `Cc1cc(NC(=O)CSc2nnc(C)c3cnn(-c4ccc(F)cc4)c23)no1`, the inhibition is -7% (inactive) and -11% (inactive).

As for `CC1(C)CC(=O)c2sc(NC(=O)C3CCCCN3S(C)(=O)=O)nc2C1` (centres undefined), the inhibition was -7% (inactive).

For the compound `CC(=NNC(=O)c1c[nH]c2ccccc12)c1ccccn1`, the inhibition was 75.7% (active).

As to `COC(=O)c1ccccc1NC(=O)c1snnc1C`, the inhibition is -11% (inactive).

As to `CC(=O)NC(Cc1ccccc1)C(=O)NC1CCN(c2ncccc2[N+](=O)[O-])CC1` (centres undefined), the inhibition is -3.58% (inactive).

For `Cc1oc(-c2ccc(Cl)cc2)cc1C(=O)Nc1ccc(S(N)(=O)=O)cc1`, the inhibition was -10% (inactive).

As for `COc1ccc(C=Nc2cccc3ncccc23)cc1`, the inhibition is 86.5% (active).

`O=C(CSc1ccccc1)Nc1nc(-c2ccccn2)cs1`: the inhibition is -20% (inactive).

`O=C(NC[C@]1(O)CCc2ccccc21)c1ccccc1F`: the inhibition is -14% (inactive).

On to `Cc1ccc(-n2ncc3c(=O)[nH]c(-n4nc(C)cc4NC(=O)Cc4ccccc4)nc32)cc1`, for which the inhibition was -5% (inactive).

Turning to `CC(C)(CC(=O)NCc1ccc(F)cc1)CC1=NS(=O)(=O)c2ccccc2N1`, the inhibition was -14% (inactive).

`Cc1cc(=O)n(CC(=O)Nc2ccc(C(F)(F)F)cc2)c(-c2ccncc2)n1`: the inhibition was -28% (inactive).

In the case of `O=C(NN=Cc1cccc2ccccc12)c1cccnc1`, the inhibition is -10.5% (inactive).

Consider `CC(=O)Nc1ccc(OCC(O)CN(c2ccc(C)cc2)S(C)(=O)=O)cc1` (centres undefined), for which the inhibition was -18% (inactive).

As for `COc1ccc(CCNS(=O)(=O)c2cccc([N+](=O)[O-])c2)cc1`, the inhibition is 0.99% (inactive).

With `COc1cccc(Cn2cc(C(=O)c3ccccc3)c(=O)c3cc4c(cc32)OCCO4)c1`, the inhibition is -13% (inactive).

In the case of `CCCC(=O)OCC(=O)Nc1cc(Cl)ccc1[N+](=O)[O-]`, the inhibition is 42.6% (active).

With `Cc1cc(S(=O)(=O)N2CCOC23CCN(C(=O)c2cc(=O)c4ccccc4o2)CC3)ccc1F`, the inhibition was -9% (inactive).

Source of the values: PubChem BioAssay AID1272365 (Small Molecule Screening Facility, UW Madison, 2018).
